Gal4-VP16 FLuc – Gal4-VP16 reporter inhibition counter-screen | Drosophila S2 Gal4-VP16 UAS-luciferase, luminescence, 20 h | Potency, µM (series often up to 53.6 µM), usual class: inhibitors | 310,000 tested, 3.5% active | AID 2546;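 note: Gal4-VP16 expression switched on by copper sulfate through the metallothionein promoter; nearly all actives have a fitted effect of over 50% in size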
NPSR antagonist – blocks cAMP signaling of the human neuropeptide S receptor | CHO-NPSR cells, cAMP TR-FRET, antagonist mode | 220,000 tested, 1% active | Potency, µM (highest dose often 38.3 µM), most hits filed as inhibitors | Q6W5P4; note: nearly all actives have a fitted effect of over 50% in size
RORgamma inh – ROR gamma (mouse) transcription inhibition | 310,000 tested, 5.4% active | Potency, µM (top dose mostly 53.6 µM), usual class: inhibitors | Drosophila S2 Gal4-RORgamma UAS-luciferase reporter, 20 h | AID 2551 | P51450; note: nearly all actives have a fitted effect of over 60% in size
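Schneider cells (Drosophila), stable Gal4 DBD–ROR gamma + UAS-luc; 1 hr cmpd preincubation; Cu2+ induction 700 uM final; 20 hr ambient; luminescence.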
B2AR arrestin – recruits beta-arrestin to the human beta2-adrenergic receptor; P07550; beta-arrestin recruitment to beta2AR, cell-based reporter; Potency, µM (series often up to 46.1 µM), hits mostly activators; 330,000 tested, 0.02% active; note: nearly all actives have a fitted effect of over 65% in size
Target sequence (P07550 whole entry, looked up): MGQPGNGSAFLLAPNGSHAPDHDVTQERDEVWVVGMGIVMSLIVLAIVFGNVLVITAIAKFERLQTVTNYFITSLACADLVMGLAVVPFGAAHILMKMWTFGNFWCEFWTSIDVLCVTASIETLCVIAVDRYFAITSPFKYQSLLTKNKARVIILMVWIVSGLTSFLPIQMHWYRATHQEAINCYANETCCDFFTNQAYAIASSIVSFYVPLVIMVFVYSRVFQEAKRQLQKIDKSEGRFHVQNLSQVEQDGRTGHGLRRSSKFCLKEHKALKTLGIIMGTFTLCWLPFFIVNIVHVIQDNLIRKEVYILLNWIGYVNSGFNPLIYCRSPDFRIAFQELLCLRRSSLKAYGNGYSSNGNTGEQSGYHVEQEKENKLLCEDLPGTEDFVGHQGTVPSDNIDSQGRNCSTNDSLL
Of the large screens only hits and unclear results are named; the others gave an inactive call. An excerpt weighted towards active compounds, which were near 5.7% of everything screened. Calls come from the whole dose curve; as a rule, active = well fitted curve in the direction sought with a large enough effect; inconclusive = small, poorly fitted or top-dose-only effect, or another doubt; inactive = no such curve, though single readings can be large; an effect the other way counts as inactive or inconclusive.

CS(=O)(=O)c1ccccc1-c1nnc(NC(=O)Cc2ccccc2)o1	Gal4-VP16 FLuc inconclusive, RORgamma inh 11µM (no result: NPSR antagonist)
Cc1csc(NC(=O)c2ccccc2C(=O)O)n1	none
CCCc1nc2ccccc2n1CCOc1ccccc1	none
Cc1ccc(/C=C/c2onc(C)c2S(=O)(=O)N2CCC(C(=O)NC(C)(C)C)CC2)cc1	none (no result: NPSR antagonist)
O=C(NCc1cccnc1)c1ccc(NC(=O)c2ccc([N+](=O)[O-])cc2)cc1	none (no result: NPSR antagonist)
Cc1ccc(/C=N/NC(=O)c2ccco2)s1	RORgamma inh inconclusive
Cc1cc(C)n(-c2ccc3cccc(NS(C)(=O)=O)c3n2)n1	Gal4-VP16 FLuc inconclusive, RORgamma inh 4.5µM
O=C1CC(Sc2ncccn2)C(=O)N1c1ccccc1C(F)(F)F (stereo not given)	Gal4-VP16 FLuc 7.1µM, RORgamma inh 4.5µM
Cn1c(N)c(C(=O)COC(=O)c2ncc(Cl)c(Cl)c2Cl)c(=O)n(C)c1=O	none
Cc1onc(-c2ccccc2Cl)c1C(=O)N(C)C1CCCCC1	Gal4-VP16 FLuc 2.5µM
COc1ccc(Cl)c(Cn2c(NCc3ccco3)nc3c2c(=O)n(C)c(=O)n3C)c1	Gal4-VP16 FLuc 0.0089µM
C=CCc1cccc(C2C(C)CCC3C(=O)N4C(Cc5c([nH]c6ccccc56)C4c4cc(OC)c(OC)c(OC)c4)C(=O)N32)c1 (stereo not given)	none (no result: NPSR antagonist, B2AR arrestin)
Cc1nn(-c2ccccc2)c2sc(C(=O)NNC(=O)COc3ccccc3)cc12	Gal4-VP16 FLuc 10µM, NPSR antagonist inconclusive, RORgamma inh 7.1µM
COc1ccc(CNC(=O)Nc2cc(C)cc(C)c2)cc1	none
O=C(Nc1cccc(F)c1)N1CCCC2(CCNCC2)C1	none (no result: NPSR antagonist, B2AR arrestin)
Cc1occc1C(=O)N/N=C/c1ccccn1	RORgamma inh 10µM
CSCCC(NC(=O)COc1ccccc1)C(=O)N(C)Cc1ccc(SC)cc1 (stereo not given)	none (no result: Gal4-VP16 FLuc, NPSR antagonist, RORgamma inh)
Cc1ccc(S(=O)(=O)N2CCCCC2CCNC(=O)C(=O)NCc2ccccc2)cc1 (stereo not given)	none (no result: Gal4-VP16 FLuc, NPSR antagonist, RORgamma inh)
Cc1ccc(-n2c(COc3cccc(C)c3)n[nH]c2=S)cc1	Gal4-VP16 FLuc inconclusive, NPSR antagonist inconclusive, RORgamma inh inconclusive
C/C(CC(=O)N1CCCC1)=N\NC(=O)c1cc2ccccc2cc1O	Gal4-VP16 FLuc inconclusive, RORgamma inh 6.3µM
O=C(CCCSc1nc2ccccc2[nH]1)Nc1nnc(-c2ccccc2)o1	RORgamma inh 13µM
O=C(c1cc(-c2ccc(F)cc2)on1)N1CCCC1	RORgamma inh 14µM
COC(=O)C(C)CCCC(C)CCCC(C)CCCC(C)C (stereo not given)	none (no result: NPSR antagonist, B2AR arrestin)
CN(C)CCn1c(NC(=O)c2ccc(Cl)cc2)nc2ccccc21	Gal4-VP16 FLuc 1.4µM, RORgamma inh 1.1µM
Cc1ccccc1OCC(=O)N/N=C1\CC(=O)CC(C)(C)C1	none (no result: NPSR antagonist)
Cc1cccc(OCCn2c(-c3ccco3)nc3ccccc32)c1	NPSR antagonist inconclusive, RORgamma inh 15.8µM
O=C1c2ccccc2C(=O)c2c1ccc1c(=O)n(C3CCCCC3)[nH]c21	RORgamma inh 7.9µM
CC(C)(C)c1cc[n+](/C(C(=S)Nc2ccccc2F)=C(/[O-])c2ccc3c(c2)OCCO3)cc1	RORgamma inh 10µM
O=[N+]([O-])c1ccc(Sc2n[nH]c(-c3ccc(Cl)cc3Cl)n2)nc1	Gal4-VP16 FLuc 7.1µM, RORgamma inh 0.89µM
O=C(NC(=S)N1CCN(Cc2ccccc2)CC1)c1cccnc1	Gal4-VP16 FLuc 2.5µM, RORgamma inh 0.89µM
CNC(=S)NCc1ccc2[nH]c(C)cc2c1	none

Screening data deposited in PubChem by National Center for Advancing Translational Sciences (NCATS).
